Experimental data: PubChem BioAssay AID2216 (Broad Institute, 2009)
In all, about 300,000 compounds went through this assay and about 3,300 (1.1%) were called active. Roughly 6% stayed inconclusive and do not appear here.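 Rule for the calls: active = more than half of the replicate wells show a fall in the fluorescence ratio signal beyond about 16% (limit read from the data, passing the limit was not always enough); inconclusive = exactly half of the replicate wells pass the set limit; inactive = fewer than half of replicates pass the limit.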 This excerpt belongs to a sample that is enriched for actives.

tested on: Ran GTPase (GTP-bound) - importin-beta complex; test: disruptors of Ran-importin-beta complex formation – biochemical, FRET, CFP-Ran, YFP-importin-beta, homogeneous, primary screen (AID 2216); conditions: cell-free CFP-Ran/YFP-importin-beta FRET ratio; active compounds read high; concentration not given here;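 note: 0% = DMSO wells and 100% = Ran loaded with GDP instead of GTP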

inhibition, inactive:
CCCn1nc(NS(=O)(=O)c2ccccc2)c2cc3cc(C)ccc3nc21 -1.51%, Cc1cc(O)cc(O)c1C(=O)Cc1cnn(-c2ccccc2)c1 0.165%, CCCCN(C1CCS(=O)(=O)C1)S(=O)(=O)c1ccc(C(C)C)cc1 (stereo not given) 0.359%, Cc1ccc(S(=O)(=O)NCC(=O)N2CCN(c3ccccn3)CC2)cc1 -4.7%, COc1ccc(CCNC(=O)C(=O)NCC2CCCN2S(=O)(=O)c2cccs2)cc1OC (stereo not given) -2.95%, CC(C)N(Cc1ccccc1)C(=O)COC(=O)c1ccccc1SCC(=O)N1CCCC1 -1.94%, Fc1ccc(NC(=S)N2CCc3[nH]c4ccccc4c3C2)cc1 9.84%, CC1CN(c2cc(=O)n(Cc3ccc(F)cc3)c(=O)[nH]2)CC(C)O1 (stereo not given) 8.41%, Cc1ccc(C(=O)N2CCN(C(=O)N3CCOCC3)CC2)cc1 -2.03%, CCOc1ccc(N2CC(C(=O)NCc3ccccn3)CC2=O)cc1 (stereo not given) -1.93%, COc1ccc(CNS(=O)(=O)c2cc3c4c(c2)CCN4C(=O)CC3)cc1 -2.98%, CC(=O)c1cc(C#N)c(N2CCCCC2)nc1C 2.36%, CCCCCOc1ccc(CSC2=NCCN2)cc1[N+](=O)[O-] -3.18%, COc1ccc(NC(=O)CN(C)C(=O)c2n[nH]c3ccccc23)cc1 -0.623%, CCOC(=O)c1ccccc1NC(=O)c1c(N)n(C)c(=O)[nH]c1=O -1.23%, CCC1(c2ccccc2)NC(=O)N(CC(=O)c2ccc3c(c2)OCO3)C1=O (stereo not given) 1.92%, O=C(CCl)NNc1nc(-c2ccccc2)c2cc(Cl)ccc2n1 -0.54%, Cc1nn(CC(=O)Nc2ccc(F)cc2)c(=O)c2ccccc12 0.000866%, CCOC(=O)C1=C(N)N(c2ccc(C)cc2)C2=C(C(=O)CCC2)C1c1cccs1 (stereo not given) 1.06%, Cc1ccnc(NC(=O)CNC(=O)c2ccccc2)c1 5.13%, CS(=O)(=O)c1ccc(C(=O)OCC(=O)NNC(=O)COc2ccc(Cl)cc2)cc1 -2.55%, Cn1nccc1CNC(=O)c1ccnn1C -4.46%, COc1cccc(NC(C)=[N+](C)CCNS(=O)(=O)c2ccc(Cl)cc2)c1 -6.06%, O=C(Nc1cc(S(=O)(=O)N2CCOCC2)ccc1OCC(F)(F)F)c1ccc(N2CCCC2=O)cc1 5.96%, CCOC(=O)/C(C#N)=C/c1ccc(OCC(=O)Nc2ccccc2)c(OC)c1 1.23%, Cc1cc(Nc2ccccc2)n(C(=O)c2ccc(N)cc2)n1 11.7%, Cc1ccc(Nc2c3c(nc4ccccc24)CCC3)cc1 2.17%, COc1cc2c(cc1O)[C@H](Cc1ccc(Oc3cc(C[C@@H]4NCCc5cc(OC)c(O)cc54)ccc3O)cc1)NCC2 -9.25%, Cc1c(C(=O)Nc2cccc(Cl)c2)cn2c(nc3ccccc32)c1C#N 10.5%, CCCCn1c(N)c(N(CC(C)C)C(=O)CN(C)S(=O)(=O)c2ccc(F)cc2)c(=O)[nH]c1=O 6.85%, CC12CCC(=O)N1C(C(=O)NCCN1C(=O)S/C(=C\c3ccccc3F)C1=O)CS2 (stereo not given) 6.01%, O=C(CN1C(=O)CC(c2ccccc2)S(=O)(=O)c2ccccc21)NC1CCCC1 (stereo not given) 0.0598%, COC(=O)C1=C(C)N(C)C(=S)NC1c1ccccc1 (stereo not given) 4.45%, O=C(Oc1ccc(-c2nnco2)cc1)c1ccc(F)c(S(=O)(=O)N2CCOCC2)c1 1.51%, CCOc1ccccc1N(CC(=O)Nc1ccccc1C(=O)OC)S(C)(=O)=O 2.19%, NC(=O)c1cc2ccccc2o/c1=N/NC(=O)c1cccc(F)c1 -7.02%, COc1ccc(C2=NN(C(=O)CSc3nc(=O)n4ccc(C)cc4n3)C(c3ccc(C)cc3)C2)cc1 (stereo not given) 3.51%, C=CCSc1nnc2c(n1)-c1cccc3cccc-2c13 6.48%, CCC(c1nnc(SCC(=O)NNC(=O)c2ccccc2)n1Cc1ccccc1)N(C)C (stereo not given) -5.06%, COc1ccc(-c2cc3ccc(OCc4nn[nH]n4)cc3oc2=O)cc1 -0.255%, CCCNC(=O)c1ccc(N2CCC3(CC2)CC(c2cccc(Br)c2)=NO3)c(NC(=O)c2ccco2)c1 -1.47%, Fc1ccccc1COc1cccc2cccnc12 1.44%, Oc1ccc(N=Cc2sc3ccccc3c2Cl)cc1 5.46%, CSc1nc(C)cc(SC(C(C)=O)C(=O)Nc2ccccc2)n1 (stereo not given) -3.65%, CCOC(=O)C1(Cc2cccc(OC)c2)CCN(C(C)CC(C)(C)O)CC1 (stereo not given) 2.47%, O=C(CSc1ccccn1)N1CCN(S(=O)(=O)c2ccc(Cl)cc2)CC1 -1.48%, Cc1sc(NC(=O)c2ccc3ncsc3c2)c(C(N)=O)c1C 7.92%, COc1ccc2c(CN3CCN(S(=O)(=O)c4cccs4)CC3)cc(=O)oc2c1 -2.73%, CCOC(=O)C1=C(O)/C(=C/c2cc(C)n(-c3ccccc3)c2C)N=C1C 3.69%, O=C(COc1cccc2c1CCNC2=O)NC1CCCCC1 -2.21%, Cc1ccc(NC(=O)COc2coc(CN3CCc4ccccc4C3)cc2=O)cc1Cl 1.39%, CC(Sc1nc(-c2ccccc2)cc(C(F)(F)F)n1)C(=O)Nc1ccc2c(c1)OCO2 (stereo not given) -1.24%, O=C(NNC(=O)c1ccc(-c2ccccc2)cc1)Nc1ccccc1 2.69%, CCCCCCc1ccc(O)cc1O -0.89%, COc1ccc(CCNc2cc(N3CCN(C(=O)c4ccccc4OC)CC3)ccc2[N+](=O)[O-])cc1OC 3.89%, Cc1cc(C)c(OCC(=O)N/N=C/c2ccco2)c(C)c1 -4.28%, COC(=O)CSc1nc2ccccc2c(=O)n1Cc1ccccc1 5.12%, CCOc1ccc(C2C(C#N)=C(N)N(N(C)C)C3=C2C(=O)CCC3)cc1 (stereo not given) -2.69%, CCOc1ccc(CCNC(=O)COC(=O)c2c(OC)cccc2OC)cc1OCC 1.08%, COc1ccccc1NC(=O)Nc1nc(CC(=O)Nc2ccccc2F)cs1 1.51%, CCCCn1c(N)c(N(CC(C)C)C(=O)c2cccc(S(=O)(=O)N3CC(C)OC(C)C3)c2)c(=O)[nH]c1=O (stereo not given) -2.71%, Cc1cc(NC(C)C)n2c(nc3ccccc32)c1C#N -3.25%, N#CC1=C(N)OC2=C(C(=O)CCC2)C1C1CC=CCC1 (stereo not given) -2.87%, O=C(Nc1ccccc1N1CCCC1)c1ccc(F)c(S(=O)(=O)N2CCOCC2)c1 1.55%, O=C1C=C(c2ccccc2)CCC1 3.08%, NC1=NC(c2ccc([N+](=O)[O-])cc2)N(c2ccc(F)cc2)C(N)=N1 (stereo not given) 1.29%, Cc1ccc(C(=O)NCCN2CCOCC2)cc1C -1.81%, CCCC(=O)Nc1ccc(C(=O)N/N=C/c2ccc[nH]2)cc1 2.49%, COCc1cc(=O)n2[nH]c(C)c(-c3ccccc3)c2n1 1.2%, CCC1=C(C(=O)OC)C(c2cc(OC)ccc2OC)C(C#N)=C(N)O1 (stereo not given) -4.33%, CCOC(=O)N1CCN(CC(=O)Nc2cc(C)nn2-c2nc3ccccc3s2)CC1 -2.13%, NC(=O)c1c(NC(=O)c2ccccc2)sc2c1CCCC2 3.77%, CCC(C)c1ccccc1N1CC(C(=O)N2CCN(S(=O)(=O)c3ccc(F)cc3)CC2)CC1=O (stereo not given) 1.46%

inhibition, active:
CCCc1ccc(-c2c(C)sc(NC(=O)c3ccnn3C)c2C#N)cc1 69.5%, N#CC1=C(N)Oc2c(sc3ccccc23)C1c1ccco1 (stereo not given) 54.7%, COC(=O)Cc1ccc(Oc2ncc(C(F)(F)F)cc2Cl)cc1 106%, Cc1nc2ccccc2c2oc(C(=O)NCCCN3CCC(C)CC3)cc12 34.1%, Cc1cccn2c(=O)c3cc(C#N)c(=NC(=O)c4cccnc4)n(CC4CCCO4)c3nc12 (stereo not given) 154%, COc1ccc2nc(N3CCCC(O)C3)c(C#N)cc2c1 (stereo not given) 57.2%, CCN(CCO)C(=S)Nc1cc(C(=O)OC)ccc1C(=O)OC 16.3%, CNC(C)C#Cc1ccc2sc3cc(OC)c(OC)cc3c(=O)c2c1 (stereo not given) 38.7%, C/C(=N\N)c1c(-c2ccccc2)c2cc(Br)ccc2[nH]c1=O 21.4%, CC(C)Cn1c(N)c(C(=O)NCc2cccs2)c2nc3ccccc3nc21 73.8%, Cn1c2ccccc2n2c(=O)c(=O)n(CC(=O)c3ccc(F)cc3)nc12 23.2%, CC1CN(c2cc(=O)n(-c3cccc(Br)c3)c(=O)[nH]2)CC(C)O1 (stereo not given) 39.6%, CCCCN(CCCC)CC(O)Cn1c2ccccc2c(=O)c2ccccc21 (stereo not given) 114%, Cc1cccn2c(=O)c3cc(C(=O)NCC4CCCO4)c(=N)n(Cc4ccc(F)cc4)c3nc12 (stereo not given) 188%, COc1ccc(C2C3=C(CCCC3=O)N(CC(=O)O)C3=C2C(=O)CCC3)cc1 61.1%, CCCN(CCC)C(=S)Nc1cc(C(=O)OC)ccc1C(=O)OC 41%, CCCC(C)c1nnc(NC(=O)C2CC(=O)N(c3ccc(OCC)cc3)C2)s1 (stereo not given) 18.4%
